Rows were chosen to be rich in hits. Some 2.5% of all compounds tested hit in one or more screens of this group.
ATG4B inhibitor = blocks human ATG4B protease cleavage of LC3 substrate; Q9Y4P1; ATG4B cleavage of LC3-PLA2, NBD-HPC fluorescence, 1 h; inhibition, % at 8.33 µM; actives 0.51% (n = 340,000); in the data active = inhibition above about 40%
Target sequence (Q9Y4P1 whole entry, looked up): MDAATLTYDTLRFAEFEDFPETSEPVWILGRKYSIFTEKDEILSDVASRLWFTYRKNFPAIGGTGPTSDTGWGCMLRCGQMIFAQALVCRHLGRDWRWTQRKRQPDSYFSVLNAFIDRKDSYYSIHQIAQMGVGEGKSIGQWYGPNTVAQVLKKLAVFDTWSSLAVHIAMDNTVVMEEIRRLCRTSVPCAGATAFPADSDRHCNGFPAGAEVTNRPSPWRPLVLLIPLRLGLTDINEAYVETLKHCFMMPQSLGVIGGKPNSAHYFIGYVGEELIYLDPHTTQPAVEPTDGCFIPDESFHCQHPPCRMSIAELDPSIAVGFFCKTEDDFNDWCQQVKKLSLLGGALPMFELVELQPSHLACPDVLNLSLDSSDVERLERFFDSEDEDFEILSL
V-ATPase pH = yeast V-ATPase proton transport regulation by pHLuorin; AID 504577; response, % at 10 µM; S. cerevisiae, pHLuorin cytosolic pH fluorescence; actives 0.37% (n = 350,000); in the data active = response mostly above about 7.3%, no sharp cut-off; inactive = mostly below about 5.4%; also: actives read high
Efflux pump inh = inhibitors of Candida antifungal efflux pumps expressed in yeast; S. cerevisiae Candida pump triplex, Nile Red efflux; inhibition, % at 10 µM; actives 0.44% (n = 330,000); AID 485275;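 active = plate passing quality check with inhibition over a set limit, or well fluorescence over plate mean plus 4 SD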;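 also: Nile Red retained in pooled yeast measured as flow cytometry median fluorescence; higher means more Nile Red kept so more efflux inhibition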
AI-2 QS modul = modulators of Vibrio harveyi AI-2 quorum sensing system; actives 0.4% (n = 300,000); AID 2094; activity change, % at 7.5 µM; Vibrio harveyi JMH597 AI-2 luminescence/OD600 ratio, 9 h; stronger effect = lower value; strain lacks LuxN and CqsS sensors; 0 = neutral-control median; in the data active = activity change below about -75%, passing the limit was not always enough;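 also: luminescence divided by OD600 gain over 9 h not by final OD600 alone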
SUMO Mot1 rescue = inhibitors of SUMOylation pathway: yeast Mot1-301 growth rescue; S. cerevisiae Mot1-301 growth rescue, ATP luminescence, 38.5C; percent above DMSO median, 100 means doubled; growth rescue, % at 18.8 µM; actives 1% (n = 320,000); AID 2716;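 active = every valid replicate shows activation above 250% relative to neutral control wells; inactive = the rest, any valid replicate at or below 250%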
Mot1 SUMO dose = yeast SUMO pathway inhibition in dose response. shares compounds with SUMO Mot1 rescue. S. cerevisiae Mot1-301 galactose growth, ATP luminescence, 24 h; -100 = growth of slx-deleted rescue strain. growth activity, percent, % at 42 µM. 2,300 tested, under 10 active;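 active = Signal drops as the depositor expects, and the fitted half-maximal dose is no more than ten times the top valid tested dose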;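 also: more negative values mean stronger growth rescue toward the control strain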
Yeast cmpd fluor = compound fluorescence in yeast efflux pump counter-screen. shares compounds with Efflux pump inh. AID 588517. S. cerevisiae AD/pABC3, flow cytometry. fluorescence ratio to DMSO, % at 10 µM. actives 4% (n = 1,700);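 active = fluorescence ratio to DMSO above its plate's cutoff, the plate mean ratio plus 5 SD, cut at about 210% in these data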;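 also: unstained yeast with no Nile Red so the signal is compound autofluorescence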
Mdr1 pump inh = Candida Mdr1 efflux pump inhibition; AID 588518; S. cerevisiae AD/CaMDR1, Nile Red efflux, flow cytometry; actives 1% (n = 1,700); inhibition, % at 10 µM; shares compounds with Efflux pump inh; in the data active = inhibition above about 26%;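 also: higher means more Nile Red retained so more efflux inhibition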
Cdr2 pump inh = blocks the Candida albicans Cdr2 efflux pump in yeast | AID 588520 | Nile Red retention ratio vs DMSO, % at 10 µM | actives 4% (n = 1,700) | S. cerevisiae AD/CaCDR2, Nile Red retention, flow cytometry | shares compounds with Efflux pump inh; in the data active = Nile Red retention ratio vs DMSO above about 190%;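 also: higher ratio means more blocking of Cdr2 efflux of the dye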
CaCdr1 efflux inh = Candida Cdr1 efflux pump inhibition; inhibition, % at 10 µM; actives 1% (n = 1,700); S. cerevisiae AD/CaCDR1, Nile Red efflux, flow cytometry; shares compounds with Efflux pump inh; AID 588522;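 active = inhibition above the screen-wide mean plus twice its standard deviation, cut at about 32% in these data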
ATG4B confirm = confirmation of human ATG4B inhibitors; actives 92% (n = 320); AID 504757; ATG4B protease fluorescent substrate cleavage assay; shares compounds with ATG4B inhibitor; inhibition, % at 8.33 µM; in the data active = inhibition above about 39%
PLA2 counter = inhibits human PLA2, flagging false ATG4B inhibitors; shares compounds with ATG4B inhibitor; purified PLA2, NBD-C6-HPC fluorescence, 45 min; inhibition, % at 8.33 µM; actives 66% (n = 1,600); in the data active = inhibition above about 50%
Target sequence (P04054 whole entry, looked up): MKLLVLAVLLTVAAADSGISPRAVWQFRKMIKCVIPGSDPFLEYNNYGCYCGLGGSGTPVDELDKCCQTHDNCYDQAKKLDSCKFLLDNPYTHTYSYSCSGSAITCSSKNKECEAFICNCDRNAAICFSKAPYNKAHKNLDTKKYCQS
V-ATPase pH SP = modulates yeast V-ATPase proton transport. shares compounds with V-ATPase pH. S. cerevisiae pHLuorin cytosolic pH. response, % at 10 µM. actives 2% (n = 980); in the data active = response above about 24%
Numbers stand for hits; – = inactive; · = not tested or not shown; + = active, no number.

SMILES	ATG4B inhibitor	V-ATPase pH	Efflux pump inh	AI-2 QS modul	SUMO Mot1 rescue	Mot1 SUMO dose	others
CSC(=S)N/N=C(\C)c1ccc(Br)cc1	–	–	–	–	–	·
O=C(Cc1ccc([N+](=O)[O-])cc1)Nc1ccc2c(c1)CCC2	–	–	–	–	–	·
C=CCn1cc(C(C)=O)c(=O)[nH]c1=O	–	6.4	–	–	609.6	–	V-ATPase pH SP=–
Cc1ccc(CNC(=O)CCNS(=O)(=O)c2cccs2)cc1	–	–	–	–	+	–
Cc1nn(-c2ccc([N+](=O)[O-])cc2)c2c1C(c1cccc(Br)c1)N1C(=N2)C(=O)Nc2ccccc21 (configuration not stated)	–	–	–	–	–	·	Yeast cmpd fluor=–;Mdr1 pump inh=–;Cdr2 pump inh=–;CaCdr1 efflux inh=–
O=C(c1ccc([N+](=O)[O-])o1)N1CCN(c2nc3c(Cl)cccc3s2)CC1	–	10.0	–	–	769.4	–	V-ATPase pH SP=22.9
Cc1ccccc1C(=O)NC(=S)Nc1ccc(S(=O)(=O)N(C)c2ccccc2)cc1	47.7	–	–	–	–	·	PLA2 counter=57.0
COc1ccc(N2CCN(S(=O)(=O)c3cn(C)cn3)CC2)cc1	–	–	–	–	–	·
C=CCNC(=O)NC(=O)COC(=O)/C(C#N)=C/c1cc(C)n(CC(C)C)c1C	–	–	2.4	–	+	–	Yeast cmpd fluor=–;Mdr1 pump inh=–;Cdr2 pump inh=–;CaCdr1 efflux inh=–
Cc1cc(C)c(NC(=O)CNC(=O)c2cc(C3CC3)nn2-c2ccccc2)c(C)c1	–	–	–	·	–	·
O=C(c1cc(COc2cccc3cccnc23)on1)N1CCC[C@H]1CO	·	–	·	·	·	·
COC(=O)C1=C(C)Nc2sc(C(N)=O)c(N)c2C1c1ccncc1 (configuration not stated)	–	–	–	–	–	·
Cc1ccc(C(=O)O)cc1N=Cc1cc(Br)cc(Br)c1O	43.8	–	–	–	858.1	–	ATG4B confirm=59.5;PLA2 counter=–
CC(=O)Nc1ccc(S(=O)(=O)N(C)c2ccc(OCC(=O)Nc3ccccc3C(C)=O)cc2)cc1	–	–	·	·	·	·
O=C(COC(=O)CCC(=O)c1ccc(F)cc1)NCCc1ccccc1	–	–	–	·	–	·	V-ATPase pH SP=–
Cc1ccc(CSc2nc3ccncc3n2CC(=O)Nc2cc(C)cc(C)c2)cc1	–	–	–	–	–	·
Cc1nn(-c2ccccc2)c(N)c1N=Nc1cccc(S(=O)(=O)N2CCOCC2)c1	43.9	–	–	–	386.7	–	PLA2 counter=–
Cc1c(C)n(Cc2ccccc2)c2ncnc(Cl)c12	–	–	–	–	–	·
CCCOc1ccc(C(=O)NCc2ccco2)cc1	–	–	–	–	685	–
O=C(COc1coc(CN2CCN(c3ccc(F)cc3)CC2)cc1=O)NCC1CCCO1 (configuration not stated)	–	–	–	–	–	·
CC1=C(C)CS(=O)N(S(=O)(=O)c2ccc(Cl)cc2)C1 (configuration not stated)	–	–	–	–	724.2	–
c1csc(-c2ccc3ccccc3n2)c1	–	–	–	–	–	·
Cn1c(SCC(=O)N/N=C/c2ccc([N+](=O)[O-])s2)nnc1-c1ccc(Cl)cc1	–	–	15.8	–	957.8	–	Yeast cmpd fluor=–;Mdr1 pump inh=–;Cdr2 pump inh=–;CaCdr1 efflux inh=–
CC(C)Sc1cc(N2CCCC2)nc(-c2ccccc2Cl)n1	–	–	–	–	–	·	Yeast cmpd fluor=–;Mdr1 pump inh=–;Cdr2 pump inh=–;CaCdr1 efflux inh=–
O=C(CSc1ccccc1)NCC1(N2CCCCC2)CCCCC1	–	–	–	–	–	·
SMILES	ATG4B inhibitor	V-ATPase pH	Efflux pump inh	AI-2 QS modul	SUMO Mot1 rescue	Mot1 SUMO dose	others
CC1(C)CC(=O)C(C(=O)c2ccccc2)C(=O)C1Cl (configuration not stated)	–	–	–	–	536.1	–
O=c1c2ccccc2nc(SCc2nnc(-c3ccccc3)o2)n1-c1ccc(F)cc1F	62.1	–	–	–	465.9	–	PLA2 counter=69.4
CCCCOP(=O)(c1ccc(N(C)C)cc1)C(Nc1ccccc1)c1ccccc1 (configuration not stated)	–	–	–	–	–	·
CCOC(=O)N1CCN(C(=O)c2ccc(OC)c(OC)c2)CC1	–	–	–	–	+	–
O=C(/C=C/N1CCOCC1)c1coc2ccccc12	43.9	–	–	–	424.8	–	PLA2 counter=–
COc1ccc(-c2nnc(SCC(=O)N3CCCC3)o2)cc1	–	–	–	–	–	·
COc1ccc(-n2c(C)cc(C(=O)CN3C(=O)NC4(CCCc5sccc54)C3=O)c2C)cc1 (configuration not stated)	–	10.4	–	–	+	–	V-ATPase pH SP=–
O=[N+]([O-])c1ccc(CNc2ccc(Cl)cc2)s1	–	–	–	–	–	·
CCOC(=O)c1oc2c(c1C)C(=O)CCC2	–	–	6.7	–	933.6	–	Yeast cmpd fluor=–;Mdr1 pump inh=–;Cdr2 pump inh=–;CaCdr1 efflux inh=–
NS(=O)(=O)c1ccc(N=C2C(=O)Nc3ccccc32)cc1	–	–	–	–	–	·
CC(C)CN1C(=O)c2ccc(C(=O)Nc3ccccc3C(=O)O)cc2C1=O	–	–	–	–	–	·
O=C1CCCC2=C1C(c1ccncc1)c1c(nc(SCc3ccccc3Cl)[nH]c1=O)N2 (configuration not stated)	76.8	–	–	·	682.4	–	PLA2 counter=81.0
COc1ccc(N2C(=O)CCC(C(=O)NCc3cccnc3)C2c2ccc(OC)c(OC)c2)cc1 (configuration not stated)	–	–	–	–	359	–
O=C(Cc1ccc(Cl)cc1)NC(=S)Nc1ccccc1N1CCOCC1	–	–	1.4	·	814.7	–	Yeast cmpd fluor=–;Mdr1 pump inh=–;Cdr2 pump inh=–;CaCdr1 efflux inh=–
COc1ccc(NC(=O)CN(C)C(=O)/C=C/c2cn(-c3ccccc3)nc2-c2ccc(C)cc2)cc1	–	–	0.5	–	514.9	–	Yeast cmpd fluor=–;Mdr1 pump inh=–;Cdr2 pump inh=–;CaCdr1 efflux inh=–
O=C(c1csc(Nc2ccccc2Cl)n1)N1CCCC1	–	–	–	–	–	·

Screening data: PubChem BioAssay, several laboratories
